The source made the active and inactive calls. Unless noted, how the calls were made is not given here.

Assay [1] deals with Wnt5a (protein binding on small-molecule microarray). Kind of assay: small molecules binding Wnt5a protein – biophysical, small-molecule microarray, 635/667 nm fluorescence, primary screen (AID 1142).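 Further: fluorescence read at 667 nm with signal to noise per printed feature.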 The conditions noted are these: 635 nm fluorescence, higher = more signal.
Assay [2] can be described thus: ATP-based viability of Huh7 replicon cells – cell-based, CellTiter-Glo luminescence, basal, 48 h, cytotoxicity control for HCV replication inhibitor project, primary screen (AID 1143).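 Further: Huh7 hepatoma cells carrying a hepatitis C replication reporter with no stimulus; test concentration not given here.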 Particulars: higher = more signal, called active from +8 up or from −8 down.
A short description of assay [3]: Pseudomonas biofilm growth suppression – PAO1 strain, BacTiter-Glo luminescence, LB-PBS, primary screen (AID 1144). The conditions noted are these: P. aeruginosa PAO1 biofilm, 12 h, higher = more signal.
The nature of assay [4]: basal CRE-LacZ reporter activity in PC12 – cell-based, unstimulated, primary screen (AID 1145). The conditions noted are these: no forskolin, luminescence, 4.5 h, higher = more signal, called active from +8 up or from −8 down.
A short description of assay [5]: forskolin-driven CRE-LacZ activity in PC12 – cell-based, CRE-LacZ reporter, forskolin-stimulated, primary screen (AID 1146).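 Further: PC12 cells with 6xCRE LacZ reporter stimulated by forskolin 10 µM; beta-galactosidase reporter signal reflecting CREB driven transcription.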 Particulars: luminescence, 4.5 h, higher = more signal, called active from +8 up or from −8 down.
Assay [6] concerns the target Streptavidin (Streptomyces avidinii) (UniProt P22629). Kind of assay: compounds binding control protein streptavidin – biophysical, small-molecule microarray, 635/667 nm fluorescence, artefact control for SMM compound annotation, primary screen (AID 1147).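 Further: signal reflects streptavidin binding to arrayed compounds as a control protein.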 The conditions noted are these: higher = more signal.
A short description of assay [7]: probe aInhba binding on compound microarray – biochemical, small-molecule microarray, 635/667 nm fluorescence, primary screen (AID 1148).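 Further: score merges 667nm spot fluorescence with signal-to-noise for antibody binding to printed compounds.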 Particulars: higher = more signal.
Assay [8] concerns the target Torsin-1A (Homo sapiens) (UniProt O14656). Kind of assay: TOR1A wild-type binding on microarray – cell lysate, small-molecule microarray, lysate, 635/667 nm, primary screen (AID 1149). The conditions noted are these: COS7 hTOR1A-WT lysate, 635 nm fluorescence, higher = more signal.
Assay [9] has the same target. Kind of assay: torsin A mutant lysate binding on microarrays – cell lysate, small-molecule microarray, COS7 lysate, 635/667 nm fluorescence, primary screen (AID 1150).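 Further: score pools 667 nm emission and signal to noise measuring lysate protein binding.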 The conditions noted are these: COS7 hTOR1A mutant lysate, 635 nm fluorescence, higher = more signal.
In assay [10] the test system is Sonic hedgehog protein (Shh). Kind of assay: Sonic hedgehog microarray binding compounds – biochemical, small-molecule microarray, 635/667 nm fluorescence, primary screen (AID 1151).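 Further: Shh protein binding to compounds spotted on small-molecule microarray slides; score combines spot fluorescence intensity with signal-to-noise across triplicate slides.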 The conditions noted are these: 635 nm fluorescence, higher = more signal.
Assay [11] is described as follows: optical density shifts of acrAB sulA E. coli – strain DRC41, OD650, 48 h, E. coli filamentation inducer project, primary screen (AID 1152).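 Further: E. coli MC1000 strain DRC41 lacking acrAB efflux pump and sulA.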 Particulars: higher = more signal, called active from +8 up or from −8 down.
Assay [12] can be described thus: probe aLefty1 binding on compound microarray – biochemical, small-molecule microarray, 635/667 nm fluorescence, primary screen (AID 1153).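 Further: score merges spot fluorescence with signal-to-noise ratio from the scanned slide images.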 Particulars: higher = more signal.
Assay [13] can be described thus: plasmodial surface anion channel blockers, osmotic lysis – cell-based, P. falciparum Indochina, OD700, 1 h, primary screen (AID 1154). Particulars: P. falciparum Indochina infected RBC osmotic lysis, higher = more signal, called active from +8 up or from −8 down.
A short description of assay [14]: plasmodial surface anion channel blockers, osmotic lysis – cell-based, P. falciparum Indochina, OD700, 2 h, primary screen (AID 1155).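 Further: lysis reports solute entry through the parasite surface anion channel PSAC.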 Particulars: P. falciparum Indochina infected erythrocytes, higher = more signal, called active from +8 up or from −8 down.
Assay [15] is described as follows: changes in parasitized red cell lysis, either direction – P. falciparum Indochina, OD700, 3 h, PSAC antagonist project, primary screen (AID 1156). The conditions noted are these: P. falciparum-infected erythrocytes, osmotic lysis, higher = more signal, called active from +8 up or from −8 down.
The nature of assay [16]: plasmodial surface anion channel blockers, osmotic lysis – cell-based, P. falciparum Indochina, OD700, 18 h, primary screen (AID 1157). The conditions noted are these: P. falciparum Indochina infected erythrocytes, osmotic lysis OD700, 18 h; higher = more signal, called active from +8 up or from −8 down.
A short description of assay [17]: S6 kinase pathway phospho-S6 level changes – cell-based, A549, cytoblot, luminescence, serum-stimulated, primary screen (AID 1158).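 Further: serum-stimulated A549 lung adenocarcinoma cells; signal is phosphorylated S6 detected by cytoblot immunostaining with HRP secondary.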 The conditions noted are these: 5 h, higher = more signal.
The target of assay [18] is NADPH oxidase 2 (Homo sapiens) (UniProt P04839). Kind of assay: compounds shifting NOX2 Amplex Red fluorescence – cell-based, HEK293-NOX2, PMA-stimulated, NOX inhibitor project, primary screen (AID 1159). Further: test concentration not given here. Particulars: 45 min, higher = more signal, called active from +8 up or from −8 down.
Assay [19] concerns the target NADPH oxidase 4 (Homo sapiens) (UniProt Q9NPH5). Kind of assay: compounds shifting NOX4 Amplex Red fluorescence – cell-based, HEK293-NOX4, tetracycline-induced, NOX inhibitor project, primary screen (AID 1160). The conditions noted are these: HEK293-NOX4, Amplex Red H2O2 fluorescence, 45 min; higher = more signal, called active from +8 up or from −8 down.
The target of assay [20] is NADPH oxidase 5 (Homo sapiens) (UniProt Q96PH1). Kind of assay: compounds shifting NOX5 Amplex Red fluorescence – cell-based, HEK293-NOX5, NOX inhibitor project, primary screen (AID 1161). Particulars: HEK293-NOX5, ionomycin, 45 min, higher = more signal.
NADPH oxidase 5 (Homo sapiens), sequence (Q96PH1 whole entry, looked up): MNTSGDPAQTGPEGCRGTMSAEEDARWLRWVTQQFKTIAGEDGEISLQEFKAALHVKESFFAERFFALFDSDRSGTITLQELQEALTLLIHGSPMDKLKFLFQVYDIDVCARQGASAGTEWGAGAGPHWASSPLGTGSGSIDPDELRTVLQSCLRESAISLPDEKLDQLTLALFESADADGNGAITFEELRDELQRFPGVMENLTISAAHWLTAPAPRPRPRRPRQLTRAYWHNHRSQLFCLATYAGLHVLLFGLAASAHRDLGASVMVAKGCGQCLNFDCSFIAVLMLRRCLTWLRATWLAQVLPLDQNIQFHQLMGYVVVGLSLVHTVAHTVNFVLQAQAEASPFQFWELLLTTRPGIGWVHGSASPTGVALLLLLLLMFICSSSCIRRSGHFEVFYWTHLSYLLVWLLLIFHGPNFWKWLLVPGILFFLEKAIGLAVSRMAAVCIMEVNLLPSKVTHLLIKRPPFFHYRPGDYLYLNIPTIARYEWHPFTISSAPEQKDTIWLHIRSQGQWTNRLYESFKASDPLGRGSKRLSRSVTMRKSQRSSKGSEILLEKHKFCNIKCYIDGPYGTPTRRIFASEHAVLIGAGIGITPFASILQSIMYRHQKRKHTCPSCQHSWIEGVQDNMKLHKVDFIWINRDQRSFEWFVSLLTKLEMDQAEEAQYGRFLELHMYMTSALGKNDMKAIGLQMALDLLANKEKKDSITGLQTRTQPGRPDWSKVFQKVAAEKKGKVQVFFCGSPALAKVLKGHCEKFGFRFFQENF

NADPH oxidase 4 (Homo sapiens), sequence (Q9NPH5 whole entry, looked up): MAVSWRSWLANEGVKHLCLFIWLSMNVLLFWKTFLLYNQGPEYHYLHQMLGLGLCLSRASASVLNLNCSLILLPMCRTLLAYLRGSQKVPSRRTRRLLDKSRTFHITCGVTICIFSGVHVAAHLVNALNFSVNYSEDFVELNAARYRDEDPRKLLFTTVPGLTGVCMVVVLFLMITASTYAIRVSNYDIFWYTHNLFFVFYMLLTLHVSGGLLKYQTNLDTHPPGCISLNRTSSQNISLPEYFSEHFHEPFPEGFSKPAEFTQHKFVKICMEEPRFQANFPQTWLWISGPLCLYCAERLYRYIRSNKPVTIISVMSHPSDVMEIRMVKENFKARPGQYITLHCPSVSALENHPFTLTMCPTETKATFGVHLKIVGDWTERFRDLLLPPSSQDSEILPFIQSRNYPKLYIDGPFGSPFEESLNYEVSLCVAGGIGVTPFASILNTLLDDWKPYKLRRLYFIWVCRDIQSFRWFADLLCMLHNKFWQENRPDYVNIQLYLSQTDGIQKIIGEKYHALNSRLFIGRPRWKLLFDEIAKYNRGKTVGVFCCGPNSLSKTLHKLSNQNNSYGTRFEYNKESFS
Torsin-1A (Homo sapiens), sequence (O14656 whole entry, looked up): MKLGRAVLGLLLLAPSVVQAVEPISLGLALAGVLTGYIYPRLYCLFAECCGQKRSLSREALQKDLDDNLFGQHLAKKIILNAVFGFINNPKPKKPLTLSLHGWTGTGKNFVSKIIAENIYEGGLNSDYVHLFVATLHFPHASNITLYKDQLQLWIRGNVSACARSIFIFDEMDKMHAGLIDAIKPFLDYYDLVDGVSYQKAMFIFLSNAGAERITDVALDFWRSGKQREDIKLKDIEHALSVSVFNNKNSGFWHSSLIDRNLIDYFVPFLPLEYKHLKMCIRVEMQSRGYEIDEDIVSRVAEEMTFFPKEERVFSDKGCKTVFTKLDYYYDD
NADPH oxidase 2 (Homo sapiens), sequence (P04839 whole entry, looked up): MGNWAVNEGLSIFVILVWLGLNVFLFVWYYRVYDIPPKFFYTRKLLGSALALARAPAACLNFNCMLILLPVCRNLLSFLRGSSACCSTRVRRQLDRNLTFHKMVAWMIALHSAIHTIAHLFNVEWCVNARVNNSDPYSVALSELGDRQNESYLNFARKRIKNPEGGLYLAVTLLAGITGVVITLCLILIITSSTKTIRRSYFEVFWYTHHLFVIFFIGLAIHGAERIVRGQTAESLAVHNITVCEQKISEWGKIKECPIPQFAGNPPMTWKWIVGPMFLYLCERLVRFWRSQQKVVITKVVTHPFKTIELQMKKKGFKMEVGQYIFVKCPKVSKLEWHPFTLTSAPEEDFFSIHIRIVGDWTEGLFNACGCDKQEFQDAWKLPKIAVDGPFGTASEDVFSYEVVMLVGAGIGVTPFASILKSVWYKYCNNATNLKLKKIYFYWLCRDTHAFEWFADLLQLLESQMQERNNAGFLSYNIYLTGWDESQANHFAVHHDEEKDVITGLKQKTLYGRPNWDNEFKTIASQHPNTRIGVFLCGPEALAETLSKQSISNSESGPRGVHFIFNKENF
Streptavidin (Streptomyces avidinii), sequence (P22629 whole entry, looked up): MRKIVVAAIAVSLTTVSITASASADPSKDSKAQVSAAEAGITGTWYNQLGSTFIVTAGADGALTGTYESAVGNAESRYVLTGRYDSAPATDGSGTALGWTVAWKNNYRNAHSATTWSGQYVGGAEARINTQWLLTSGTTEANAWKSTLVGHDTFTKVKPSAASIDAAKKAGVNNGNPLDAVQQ

Turning to `O=C1N(Cc2ccccc2)c2ccccc2[C@H]2OC(c3ccc(OCCCO)cc3)=N[C@@]12Cc1ccccc1`, the composite z-score in [1] is 0.806; in assay [6] it was 0.0454; in assay [7], 0.147; in [8] it was -0.0599; in assay [9], 0.242; in [10], 1.64. In [12], this molecule had a composite z-score of 0.31. For the same molecule, the z-score in [2] was -4.93 (inactive); in [3], -0.0376 (inactive); in assay [4], 0.708 (inactive); in [5] it was -1.07 (inactive); in assay [11] it was -0.456 (inactive); in assay [13], 28.7 (active). Moreover, the z-score was 25.3 (active) in assay [14]; 3.25 (inactive) in [15]; 2.26 (inactive) in [16]; 0.381 in assay [17]; -1.32 (inactive) in assay [18]; -0.641 (inactive) in assay [19]. For the same molecule, in assay [20], the z-score is -1.68.
With `Cc1ccc(S[C@]2(C(=O)NCC(F)(F)F)CC(=O)N(C3CCCCC3)[C@@H]2c2ccc(CO)cc2)cc1`, the composite z-score is 0.0911 in [1]; -0.777 in assay [6]; -0.176 in assay [7]; 0.118 in assay [8]; 1.06 in [9]; -0.121 in [10]. In [12], this molecule came in with a composite z-score of 0.123. The z-score in assay [2] was -1.09 (inactive); in [3], 0.12 (inactive); in [4], -0.529 (inactive); in [5] it was -0.147 (inactive); in [11] it was 0.344 (inactive); in assay [13], 1.58 (inactive). In addition, the z-score in [14] is 0.525 (inactive); in assay [15] it was 0.621 (inactive); in assay [16], 0.157 (inactive); in assay [17] it was -0.14; in [18] it was -0.941 (inactive); in [19] it was 0.03 (inactive). The z-score in [20] turned out to be 0.192.
As to `C=CCOC(=O)[C@H]1[C@@H]2C(=O)O[C@@H](c3ccccc3)[C@@H](c3ccccc3)N2[C@@H](c2ccc(OCCOC(=O)[C@H]3C[C@H]4C(=O)NCC(=O)N4[C@H]3c3ccc(O)cc3)cc2)[C@]12C(=O)Nc1ccc(I)cc12`, the composite z-score in assay [1] was 0.112; in assay [6], 0.343; in assay [7], -0.0736; in assay [8], 0.406; in assay [9] it was 0.349; in [10], 1.55. The molecule also returned a composite z-score in assay [12] of 0.0359. The z-score was -0.402 (inactive) in assay [2]; -1.01 (inactive) in assay [3]; -0.13 (inactive) in assay [4]; -0.8 (inactive) in assay [5]; 0.345 (inactive) in assay [11]; 2.6 (inactive) in assay [13]. Further, the z-score in assay [14] is 2.66 (inactive); in assay [15], 1.02 (inactive); in assay [16], 1.33 (inactive); in [17], 0.839; in [18] it was 1.54 (inactive); in assay [19], 1.5 (inactive). Moreover, the z-score in assay [20] was determined as 1.22.
On to `COc1ccc(CCNC(=O)[C@@]2(C)c3ccccc3C(=O)N(Cc3cc(C(F)(F)F)cc(C(F)(F)F)c3)[C@H]2c2ccc(CO)cc2)cc1`, for which the composite z-score was 0.024 in assay [1]; -0.404 in assay [6]; -0.102 in assay [7]; 0.602 in [8]; 1.52 in assay [9]; 0.198 in assay [10]. This molecule also displayed a composite z-score in assay [12] of -0.216. The z-score is -5.45 (inactive) in assay [2]; 0.603 (inactive) in assay [3]; 1.18 (inactive) in assay [4]; -0.896 (inactive) in assay [5]; 1.28 (inactive) in assay [11]; 8.19 (active) in [13]. For the same molecule, the z-score in assay [14] is 0.566 (inactive); in assay [15] it was 1.85 (inactive); in assay [16], -0.388 (inactive); in [17], 2.76; in [18], -3.19 (inactive); in [19], -1.7 (inactive). Moreover, the z-score in assay [20] is -2.75.
For the molecule `C=C(COC)/C(=C/C[C@H](OC(=O)c1ccncc1)c1ccc(OCCO)cc1)c1cc(C(=O)OC)ccc1OC`, the composite z-score in [1] was 0.457; in assay [6], 0.616; in assay [7], -0.0087; in [8], 0.229; in [9] it was 0.132; in assay [10], 1.94. Besides, in assay [12], the composite z-score turned out to be 0.0999. For the same molecule, the z-score is -3.86 (inactive) in [2]; -0.999 (inactive) in assay [3]; 5.8 (inactive) in assay [4]; 0.946 (inactive) in [5]; 1.79 (inactive) in assay [11]; 21.4 (active) in [13]. Also, the z-score in assay [14] was 2.24 (inactive); in [15], 2.31 (inactive); in assay [16], -1.02 (inactive); in [17] it was 0.876; in [18], -3.16 (inactive); in [19], -1.49 (inactive). The z-score in assay [20] is -2.53.
For the molecule `CN1C=C(C(=O)OCCS(C)(=O)=O)C(C(=O)OCCS(C)(=O)=O)=CC(CCCO)=CC1c1ccc(CN2CCCC2)cc1` (stereo not given), the composite z-score came out at 0.531 in assay [1]; 1.24 in assay [6]; 0.253 in [7]; 0.244 in [8]; 1.19 in assay [9]; 1.06 in assay [10]. Also, the composite z-score in [12] is 0.546. Further, the z-score in assay [2] is -0.209 (inactive); in [3], 0.356 (inactive); in [4], 5.05 (inactive); in [5], -0.267 (inactive); in [11] it was 0.0837 (inactive); in assay [13], 1.39 (inactive). For the same molecule, the z-score is -0.162 (inactive) in assay [14]; -0.203 (inactive) in assay [15]; 0.0374 (inactive) in assay [16]; -0.0029 in assay [17]; 0.526 (inactive) in assay [18]; 0.0702 (inactive) in assay [19]. Moreover, the z-score in [20] is -1.65.
Take `CN(C)CCCNC(=O)[C@@]1(Cc2ccccc2I)c2ccccc2C(=O)N(Cc2ccccc2)[C@H]1c1ccc(CO)cc1`: the composite z-score was 0.652 in [1]; -0.203 in assay [6]; -0.471 in assay [7]; 0.0857 in [8]; 0.325 in assay [9]; 1.41 in [10]. Further, in assay [12], the composite z-score was -0.729. The z-score is -5.58 (inactive) in assay [2]; 0.113 (inactive) in assay [3]; 0.351 (inactive) in assay [4]; 2.56 (inactive) in assay [5]; -0.206 (inactive) in assay [11]; 1.88 (inactive) in assay [13]. The z-score was 0.614 (inactive) in [14]; -1.26 (inactive) in assay [15]; 0.452 (inactive) in assay [16]; -0.5 in assay [17]; -8.23 (active) in [18]; -3.08 (inactive) in [19]. In addition, in [20], the z-score was -1.71.
For the molecule `CCC[C@@H]1C=C(C(=O)OCC)[C@H](c2ccccc2)N1S(=O)(=O)c1ccc(C)cc1`, the composite z-score came out at 0.539 in assay [1]; 0.795 in assay [6]; 0.436 in assay [7]; 0.131 in [8]; 0.373 in [9]; 0.203 in assay [10]. This molecule also yielded a composite z-score in assay [12] of 0.316. Besides, the z-score in assay [2] is -4.29 (inactive); in assay [3] it was 1.18 (inactive); in [4] it was -0.527 (inactive); in [5], -0.578 (inactive); in assay [11], -0.843 (inactive); in [13], -0.0086 (inactive). Also, the z-score is 0.979 (inactive) in assay [14]; -0.628 (inactive) in assay [15]; 0.0962 (inactive) in assay [16]; -0.788 in assay [17]; -0.671 (inactive) in assay [18]; -0.646 (inactive) in [19]. The z-score in [20] is -0.135.

Values taken from PubChem BioAssay.
